Reference: PubChem BioAssay (NCATS)
Results filed as inconclusive are left out. The source made the active and inactive calls. Calls follow the shape of the dose curve; as a rule, active = well fitted curve in the direction sought with a large enough effect; inconclusive = small, poorly fitted or top-dose-only effect, or another doubt; inactive = no such curve, though single readings can be large; an effect the other way counts as inactive or inconclusive.

How the values were obtained:
HaCat = experiment: Cytotoxic Profiling of Annotated Libraries Using Quantitative High-Throughput Screening (AID 1296008); details: Five cell lines viability, CellTiter-Glo ATP luminescence, 48-72 h; max response: active compounds read low; also: nearly all actives have a fitted effect of over 60% in size
Procedure, shortened: (§1)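 Cytotoxicity was measured as CellTiter-Glo ATP luminescence, read after 10 min at room temperature. Compound treatment of the cells lasted 48 or 72 hr at 37 degrees Celsius in a qHTS format.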

KB-3-1 = experiment: as above; details: Five cell lines viability, CellTiter-Glo ATP luminescence, 48-72 h; max response: active compounds read low
Procedure, shortened: as §1

NIH3T3 = experiment: as above; details: Five cell lines viability, CellTiter-Glo ATP luminescence, 48-72 h; max response: active compounds read low
Procedure, shortened: as §1

C33A = experiment: Primary qHTS to identify gynecologic anti-cancer compounds using libraries of approved drugs and bioactive compounds (AID 1345084); details: Gynecologic cancer cell panel viability, ATPlite luminescence, 48 h; series mostly up to 57.5 µM; also: nearly all actives have a fitted effect of over 55% in size
Procedure, shortened: (§2)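 48 h compound exposure at 37 C, 5% CO2; five-point qHTS. ATPlite luminescence readout of cell ATP.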

CAOV3 = experiment: as above; details: Gynecologic cancer cell panel viability, ATPlite luminescence, 48 h; series mostly up to 57.5 µM
Procedure, shortened: as §2

CASKI = experiment: as above; details: Gynecologic cancer cell panel viability, ATPlite luminescence, 48 h; series mostly up to 57.5 µM
Procedure, shortened: as §2

Es-2 = experiment: as above; details: Gynecologic cancer cell panel viability, ATPlite luminescence, 48 h; series mostly up to 57.5 µM
Procedure, shortened: as §2

HeLa = experiment: as above; details: Gynecologic cancer cell panel viability, ATPlite luminescence, 48 h; series mostly up to 57.5 µM
Procedure, shortened: as §2

Hek293T = experiment: as above; details: Gynecologic cancer cell panel viability, ATPlite luminescence, 48 h, control line for the selectivity index; series mostly up to 57.5 µM
Procedure, shortened: as §2

JEG-3 = experiment: as above; details: Gynecologic cancer cell panel viability, ATPlite luminescence, 48 h; series mostly up to 57.5 µM
Procedure, shortened: as §2

OV90 = experiment: as above; details: Gynecologic cancer cell panel viability, ATPlite luminescence, 48 h; series mostly up to 57.5 µM
Procedure, shortened: as §2
% is scaled to controls: 0 for no effect and ±100 for the full control effect.

[N-]=[N+]=N[C@]1(CO)O[C@@H](n2ccc(=O)[nH]c2=O)[C@@H](O)[C@@H]1O
inactive: max response (HaCat) 4.64% | outcome (KB-3-1) | max response (NIH3T3) -4.26% | Potency (C33A) | Potency (CAOV3) | Potency (CASKI) | Potency (Es-2) | Potency (HeLa) | Potency (Hek293T) | Potency (JEG-3) | Potency (OV90)

C/C(=C/CO)CC[C@@H]1[C@@](C)(O)CCC2C(C)(C)CCC[C@]21C (some centres undefined)
inactive: max response (HaCat) 0.603% | max response (KB-3-1) 5.46% | max response (NIH3T3) -10.9% | Potency (C33A) | Potency (CAOV3) | Potency (CASKI) | Potency (Es-2) | Potency (HeLa) | Potency (Hek293T) | Potency (JEG-3) | Potency (OV90)

CC(=O)NC1C(OC(C)(C)C2CCC3(C)C=C(C4CCC5C4(C)CC(O)C4OC(C(C)(C)O)CCC45C)CCC3O2)OC(CO)C(O)C1O (centres undefined)
inactive: max response (HaCat) 3.68% | max response (KB-3-1) -23.5% | max response (NIH3T3) -10.4% | Potency (C33A) | Potency (CAOV3) | Potency (CASKI) | Potency (Es-2) | Potency (HeLa) | Potency (Hek293T) | Potency (JEG-3) | Potency (OV90)

CC(=O)c1cc2c(cc1O)OC(C)(C)C=C2
inactive: max response (HaCat) -16.3% | outcome (KB-3-1) | max response (NIH3T3) -4.07% | Potency (C33A) | Potency (CAOV3) | Potency (CASKI) | Potency (Es-2) | Potency (HeLa) | Potency (Hek293T) | Potency (JEG-3) | Potency (OV90)

O=C(OC[C@H]1O[C@H](O[C@]2(CO)O[C@H](CO)[C@@H](O)[C@@H]2O)[C@H](O)[C@@H](O)[C@@H]1O)c1ccccc1
inactive: max response (HaCat) 0.397% | max response (KB-3-1) 8.19% | max response (NIH3T3) 4.12% | Potency (C33A) | Potency (CAOV3) | Potency (CASKI) | Potency (Es-2) | Potency (HeLa) | Potency (Hek293T) | Potency (JEG-3) | Potency (OV90)

CC1CC(=O)C2=C(CCC3(O)C(O)c4c(O)cccc4C(=O)C23O)C1 (centres undefined)
inactive: max response (HaCat) -7.44% | max response (KB-3-1) 6.8% | max response (NIH3T3) 1.72% | Potency (C33A) | Potency (CAOV3) | Potency (CASKI) | Potency (Es-2) | Potency (HeLa) | Potency (Hek293T) | Potency (JEG-3) | Potency (OV90)

CC(O)/C=C/C1C(C)C(O[C@@H]2O[C@H](CO)[C@@H](O)[C@H](O)[C@H]2O)C(O)CC1(C)C (some centres undefined)
inactive: max response (HaCat) 1.9% | max response (KB-3-1) 3.1% | max response (NIH3T3) 0.539% | Potency (C33A) | Potency (CAOV3) | Potency (CASKI) | Potency (Es-2) | Potency (HeLa) | Potency (Hek293T) | Potency (JEG-3) | Potency (OV90)

CC(=O)O[C@@H]1[C@@H](CO)O[C@@](CO)(O[C@H]2O[C@H](COC(=O)/C=C/c3ccccc3)[C@@H](O)[C@H](O)[C@H]2O)[C@H]1O
inactive: max response (HaCat) -9.37% | outcome (KB-3-1) | max response (NIH3T3) 1.35% | Potency (C33A) | Potency (CAOV3) | Potency (CASKI) | Potency (Es-2) | Potency (HeLa) | Potency (Hek293T) | Potency (JEG-3) | Potency (OV90)

OC[C@@]1(O)CO[C@@H](OC[C@H]2O[C@@H](Oc3c[nH]c4ccccc34)[C@H](O)[C@@H](O)[C@@H]2O)[C@@H]1O
inactive: max response (HaCat) -26.1% | max response (KB-3-1) -0.625% | max response (NIH3T3) 1.55% | Potency (C33A) | Potency (CAOV3) | Potency (CASKI) | Potency (Es-2) | Potency (HeLa) | Potency (Hek293T) | Potency (JEG-3) | Potency (OV90)

C[C@@H]1O[C@@H](O[C@H]2[C@H](OC(=O)[C@]34CCC(C)(C)C[C@H]3C3=CCC5[C@@]6(C)C[C@H](O)[C@H](O[C@@H]7O[C@H](CO)[C@@H](O[C@H]8OC[C@](O)(CO)[C@H]8O)[C@H](O)[C@H]7O)[C@@](C)(CO)C6[C@H](O)C[C@@]5(C)[C@]3(C)C[C@H]4O)OC[C@H](O)[C@@H]2O)[C@H](O)[C@H](O)[C@H]1O[C@@H]1OC[C@@H](O)[C@H](O[C@@H]2OC[C@](O)(CO)[C@H]2O)[C@H]1O (some centres undefined)
inactive: max response (HaCat) -7.37% | max response (KB-3-1) 8.08% | max response (NIH3T3) -0.781% | activity change, negative = cytotoxicity (C33A) -2.68% [at 6.55 µM] | activity change, negative = cytotoxicity (CAOV3) -10.4% [at 6.55 µM] | activity change, negative = cytotoxicity (CASKI) -0.0524% [at 6.55 µM] | activity change, negative = cytotoxicity (Es-2) 0.233% [at 6.55 µM] | activity change, negative = cytotoxicity (HeLa) -3.15% [at 6.55 µM] | activity change, negative = cytotoxicity (Hek293T) 2.67% [at 6.55 µM] | activity change, negative = cytotoxicity (JEG-3) 23.3% [at 6.55 µM] | activity change, negative = cytotoxicity (OV90) -28.7% [at 6.55 µM]

C=C[C@@H]1[C@H](O[C@@H]2O[C@H](CO)[C@@H](O)[C@H](O)[C@H]2O)OC=C(C(=O)O)[C@H]1CCOC(=O)/C=C/c1ccc(O)c(O)c1
inactive: max response (HaCat) -20.8% | outcome (KB-3-1) | max response (NIH3T3) 0.24% | Potency (C33A) | Potency (CAOV3) | Potency (CASKI) | Potency (Es-2) | Potency (HeLa) | Potency (Hek293T) | Potency (JEG-3) | Potency (OV90)

C[C@@H]1CC[C@@]2(OC1)O[C@H]1C[C@H]3[C@@H]4CC=C5C[C@@H](O)CC[C@]5(C)[C@H]4CC[C@]3(C)[C@H]1[C@@H]2C
inactive: max response (HaCat) 4.49% | max response (KB-3-1) -3.17% | max response (NIH3T3) -1.68% | Potency (C33A) | Potency (CAOV3) | Potency (CASKI) | Potency (Es-2) | Potency (HeLa) | Potency (Hek293T) | Potency (JEG-3) | Potency (OV90)

COc1cccc2cc3c(c(O[C@@H]4O[C@H](CO[C@@H]5O[C@H](CO)[C@@H](O)[C@H](O)[C@H]5O)[C@@H](O)[C@H](O)[C@H]4O)c12)C(C)OC3=O (some centres undefined)
inactive: max response (HaCat) -3.49% | max response (KB-3-1) 9.17% | max response (NIH3T3) 0.0764% | Potency (C33A) | Potency (CAOV3) | Potency (CASKI) | Potency (Es-2) | Potency (HeLa) | Potency (Hek293T) | Potency (JEG-3) | Potency (OV90)

CC(O)CCC1C(CO[C@@H]2O[C@H](CO)[C@@H](O)[C@H](O)[C@H]2O)CC(O)CC1(C)C (some centres undefined)
inactive: max response (HaCat) -5.9% | max response (KB-3-1) 8.38% | max response (NIH3T3) -8.75% | Potency (C33A) | Potency (CAOV3) | Potency (CASKI) | Potency (Es-2) | Potency (HeLa) | Potency (Hek293T) | Potency (JEG-3) | Potency (OV90)
